Compound activity (PubChem)
Compounds with a hit are over-represented: about 2.9% of the library has one in this group of screens.
DAGLB inh: blocks human DAGLB lipase activity; AID 504411; hit rate 0.059% among 340,000; inhibition, % at 5.17 µM; HEK293T DAGLB membrane lysate, EnzChek fluorogenic substrate; in the data active means inhibition above about 34%
Rtt109 HAT inh: inhibitors of Candida albicans Rtt109/Vps75 histone acetyltransferase; Q5AAJ8; purified Rtt109/Vps75, ThioGlo CoA-SH fluorescence, 4 h; inhibition, % at 34.9 µM; hit rate 0.16% among 330,000;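 active means inhibition of at least 50% in every replicate; inconclusive means best replicate reaches 50% inhibition but some replicates fall short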
sPLA2-III inh: Inhibits HGIII-sPLA2 liposome hydrolysis, primary screen | Q9NZ20 | QFRET BODIPY PC-A2 liposome hydrolysis, fluorescence | inhibition, % at 12.2 µM | hit rate 0.56% among 370,000;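 active means inhibition above mean plus 3 SD of compounds lying within the high and low control bounds, cut at about 19% in these data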
Cardio protect: myocardial damage modulation in H9c2 cells. H9c2 cardiomyocytes, H2O2 injury protection, ATPLite, 2 h. protection from H2O2 cell death, % at 20 µM. hit rate 0.63% among 360,000;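 active means compounds giving at least 50% protection of heart cells from peroxide-induced death in the single-dose screen, raw or plate-pattern-corrected value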
ABHD5-PLIN5 inh: inhibitors of human ABHD5-perilipin-5 interaction; Split G. princeps luciferase complementation, luminescence, 4 h; inhibition, % at 4 µM; Q00G26+Q8WTS1; AID 602281; hit rate 0.78% among 360,000;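 active means inhibition above the mean inhibition across every tested compound plus 3 SD, cut at about 22% in these data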
Myeloid diff MLP: compounds promoting myeloid differentiation; ER-HoxA9 myeloid progenitors, lysozyme-GFP differentiation, flow cytometry; calls only at 10 µM; hit rate 1% among 360,000; AID 624256;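 active means normalized GFP-positive differentiation at or above the plate's own cutoff, the solvent-only control mean plus 3 SD; inconclusive means no clear call, values can overlap the other calls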;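 further: cells exposed to compound for four days before flow analysis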
Large screens that a line does not name were inactive.

CC(C)c1nnc(NC(=O)CS(=O)(=O)Cc2ccccc2)s1	none
COc1ccc2c(n1)Sc1nc3ccccc3nc1N2	Myeloid diff MLP active
Cc1nc2ccccc2c(=O)n1/N=C/c1c(O)ccc2ccccc12	Cardio protect 74.2 (no result: Rtt109 HAT inh)
Cc1cccnc1Nc1nc(-c2ccc(O)c(O)c2)cs1	Cardio protect 65.4
N#Cc1cc2ccccc2nc1SCC(=O)Nc1ccccc1N1CCOCC1	none
COc1ccc(/C=C2\Cc3ccccc3C2=O)cc1OC	none
COc1ccc(C2(CNC(=O)/C=C/c3ccco3)CCCC2)cc1OC	ABHD5-PLIN5 inh 35.4
COC(=O)c1ccc(N=NN2CCOCC2)cc1	none
Nc1ccc2cc3ccccc3cc2c1	Myeloid diff MLP active
CCN(CC)S(=O)(=O)c1cccc(NC(=O)COc2ccc(Cl)cc2Br)c1	none
CCOCCn1ccc2c(OCC(=O)Nc3ccccc3OC)cccc2c1=O	none
CC(=O)Oc1c(C)c(C)c2c(c1C)CC[C@@](C)(CCC[C@H](C)CCC[C@H](C)CCCC(C)C)O2	Myeloid diff MLP active
C=CC[C@@H](CC(=O)N(CCO)Cc1ccccc1)C(=O)NC[C@H](OC(=O)[C@@H](CC=C)CC(=O)OC(C)(C)C)c1ccccc1	ABHD5-PLIN5 inh 22
COc1ccc(S(=O)(=O)NCC(c2ccc(F)cc2)N2CCN(C)CC2)cc1 (centres undefined)	none
Cc1ccc(C(=O)N(CCC2=CCCCC2)c2c(N)n(Cc3ccccc3)c(=O)[nH]c2=O)o1	none
O=C(NCC(=O)N(Cc1cccs1)C(C(=O)NC1CCCCC1)c1ccco1)c1ccco1 (centres undefined)	Cardio protect 77
Cc1ccccc1/C=C/C(=O)NCC(=O)N1CCC(N(C)C2CCCCC2C)CC1 (centres undefined)	Rtt109 HAT inh 60.4
CCOC(=O)c1c(SCCN2CCCC2)n(-c2ccccc2)c(=S)n(-c2ccccc2)c1=O	ABHD5-PLIN5 inh 22, Myeloid diff MLP inconclusive
C[C@@H]1CN([C@@H](C)CO)C(=O)CCCn2cc(nn2)CO[C@H]1CN(C)S(=O)(=O)c1ccc(-c2ccccc2)cc1	none (no result: Rtt109 HAT inh)
O=C(NC1CCCC1)C(c1ccsc1)N(C(=O)Cc1cccs1)c1cccc(F)c1 (centres undefined)	none
CCOC(=O)c1sc(=S)[nH]c1C	sPLA2-III inh 23
CN(C)CCCN(C(=O)c1cc(-c2cccs2)nc2ccccc12)c1nc2c(F)cccc2s1	none
O=C1OC[C@@H]2CCCN2C(=O)[C@H](CC(=O)N(CCO)Cc2ccccc2)C/C=C\CC[C@H]1Cc1ccc(F)cc1	none
CCCc1nnc(SCC(=O)Nc2nc(C)cs2)n1CCOC	none
C[C@H](NC(=O)c1nc[nH]c1C(=O)NC(c1ccccc1)c1ccccc1)C(=O)OC(C)(C)C	none
C#CCOCCOCCOCCNc1nc(N2CCN(C(=O)[C@H]([C@@H](C)O)n3cc(CCCCN)nn3)CC2)nc(N2CCN(C(=O)[C@H](CCCCN)n3cc(CCC(=O)O)nn3)CC2)n1	none
N#CCSc1ccccc1NC(=O)CN1C(=O)C2CC=CCC2C1=O (centres undefined)	Myeloid diff MLP active
COc1ccccc1Cc1c(-c2ccc(C)cc2)nc2c(C)cc(Br)cn12	none (no result: DAGLB inh, Rtt109 HAT inh)
CC(C(=O)c1ccc(Br)cc1)[n+]1cccc(NC(=O)c2ccccc2)c1 (centres undefined)	none
O=c1c2ccccc2nc2c3ccccc3c(NCCO)nn12	Cardio protect 58.0
CCN(CC)S(=O)(=O)c1ccc(O)c(C(=O)OCC(=O)NC2CCCC2)c1	none
CCOCc1c(C(=O)NC2=Nc3ccccc3NC(CC)=C2C(=O)OCC)oc2ccccc12	Cardio protect 68
O=C(COc1ncnc2ccccc12)NC1CCCC1	none
Cc1ccn2c(NC3CCCCC3)c(-c3cccc(-c4cccc(Cl)c4)c3)nc2c1	Myeloid diff MLP active
Cn1c(SCc2ccc(F)cc2Cl)nc2ccccc2c1=O	none
CCOC(=O)c1c(C)n(-c2ccc(C)cc2)c2ccc(OCC(O)CN3CCN(C)CC3)cc12 (centres undefined)	ABHD5-PLIN5 inh 22
CCC(C)C(NC(=O)OCc1ccccc1)C(=O)NCC(c1ccccc1)N(C)C (centres undefined)	none
O=C(Nc1ccc2nc(-c3cccs3)[nH]c2c1)c1ccco1	Myeloid diff MLP active
